Measurements published in PubChem BioAssay AID686978 (National Center for Advancing Translational Sciences (NCATS), 2013).
Values joined by “and” are separate entries in the source; they are usually repeats but may differ in a detail not shown here. Identical values can stand only once. Among all 420,000 compounds or so, about 64,000 (15%) were called active. Roughly 27% stayed inconclusive and do not appear here. Calls come from the whole dose curve; as a rule, active = well fitted inhibition curve with a large enough effect; inconclusive = small, poorly fitted or top-dose-only effect; inactive = flat fitted curve, though single readings scatter. These entries were drawn from the full list. Where a call stands in place of a potency, no number is given. Some structures have more than one record in an assay (separate samples or runs), and their calls can disagree.

Test: qHTS for Inhibitors of human tyrosyl-DNA phosphodiesterase 1 (TDP1): qHTS in cells in absence of CPT; note: nearly all actives have a fitted effect of over 55% in size
Conditions: DT40 Tdp1-/- hTDP1 cells, no CPT, ATP luminescence, 48 h; activity change, negative = growth inhibition: at 46.2 µM (top of the series)
How it was run: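 A cellular qHTS used chicken DT40 cells lacking endogenous Tdp1 but carrying stably transfected human TDP1. Compounds were applied without camptothecin, and cell growth kinetics were judged by ATP-dependent luminescence after ≥48 hr.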
Potency is the fitted concentration of half-maximal effect.

Compound	Potency
CCn1c(CN2C(=O)CSc3ccccc32)n[nH]c1=S	inactive
O=C(NCc1ccc2c(c1)OCO2)c1ccc2c(c1)C(=O)N(CC1CCCO1)C2=O (stereo not drawn)	inactive
Cc1cc(Br)ccc1NC(=O)C1CCCO1 (stereo not drawn)	inactive
O=C(Nc1ccccc1)/C(=C\c1ccco1)NC(=O)c1ccco1	inactive
O=C(Nc1ccccc1)OCc1cn(-c2ccc(Cl)cc2)nn1	inactive
OCCc1ccc(NCCc2ccco2)cc1	inactive
CC1c2nc3ccccc3n2C(CC(=O)NCCCN2CCOCC2)C(=O)N1Cc1ccccc1 (stereo not drawn)	inactive
Clc1ccccc1-c1cc(COc2ccc3ccccc3c2)no1	inactive
O=C(CN1CCN(S(=O)(=O)/C=C/c2ccccc2)CC1)Nc1ccc(N2CCOCC2)cc1	inactive
CNS(=O)(=O)c1cccc(C(=O)OCC(=O)N2c3ccccc3NC(=O)C2(C)C)c1	inactive
O=C1/C(=C/c2ccc(F)cc2)SC(=S)N1CCCC(=O)N1CCCCC1CCO (stereo not drawn)	25.9 µM (active)
COc1cccc2cc(C(C)N(CCCN3CCOCC3)C(=O)Nc3ccc(Cl)cc3)oc12 (stereo not drawn)	23.1 µM (active)
COc1ccc(NC(=O)COC(=O)CNC(=O)C2CCCCC2)cc1	inactive
O=C(COc1ccc([N+](=O)[O-])cc1Cl)Nc1ccc2[nH]c(=O)[nH]c2c1	inactive
C=C(C)C1CC=C(CO)CC1 (stereo not drawn)	inactive
Cc1cccc2c1-c1sc(C(=O)NCCCN3CCc4ccccc4C3)cc1CO2	20.6 µM (active)
COc1ccc(CCN2CNc3c(c(=O)n(C)c(=O)n3C)C2)cc1OC	inactive
C=C1C(=O)[C@]23C[C@H]1CCC2[C@@]1(C)C(C[C@@H]3O)[C@](C)(C(=O)O)CC[C@@H]1O (stereo partly drawn)	6.51 µM (active)
CCCCCCCNc1nc(Cl)nc(NCCO)n1	inactive
CC(=O)OC1CCC2(C)C(=CCC3C4CC(=O)N(O)C(=O)C4(C)CCC32)C1 (stereo not drawn)	5.17 µM (active)
CCCCN1CC(c2nc3ccccc3n2CCCCOc2ccc(C)cc2C)CC1=O (stereo not drawn)	5.8 µM (active)
O=C1CCC[C@@H]2C[C@@]3(C[C@@H]4CCN1[C@H]24)Nc1ccccc1NC3=NCc1ccccc1	inactive
CCCCCCN1CCN(C2CN(Cc3cn(CCCCCC)nn3)S(=O)(=O)C2)CC1 (stereo not drawn)	20.6 µM (active)
CC(C)(C)c1ccc(C(=O)NCc2ccco2)cc1	inactive
O=C(CCc1ccccc1)NCc1cccnc1	inactive

Compound	Potency
O=C(NCc1cccnc1)c1ccccc1NC(=O)c1c(F)cccc1F	inactive
COC(=O)[C@]12CCCCC=C1N(CCC1=CCCCC1)C(=O)[C@H](CC(=O)NCC1CCCCC1)C2	23.1 µM (active)
N#C/C(=C\c1ccc(O)c(O)c1)C(N)=O	inactive and 29.9 µM (active)
CCC(C(=O)NC1CCCC1)N(C(=O)Cn1nnc(-c2ccc(C)o2)n1)c1ccc(OC)c(OC)c1 (stereo not drawn)	inactive
Cc1ccc(OCC(=O)Nc2ccc(-c3nnc(-c4ccco4)o3)cc2)cc1	inactive
Cc1cccn2c(=O)c(/C=C(\C#N)S(=O)(=O)c3ccc(Cl)cc3)c(N3CCC(C(N)=O)CC3)nc12	inactive
COC(=O)c1sc(NC(=O)c2ccc(OC)cc2OC)nc1C	inactive
CCOc1ncccc1C(=O)N(CC)CC(=O)Nc1ccc(NC(C)=O)cc1	inactive
C/C(=N/NC(=O)C1COc2ccccc2O1)c1ccco1 (stereo not drawn)	inactive
Cc1ccccc1N(C(=O)CNC(=O)c1cccs1)C(C(=O)NC1CCCC1)c1ccncc1 (stereo not drawn)	inactive
O=C(COC(=O)c1c2c(nc3ccccc13)CCCC2)c1ccc(Br)s1	7.31 µM (active)
COc1ccc(NC(=O)C2(C)Cc3c(-c4ccc(C(N)=O)cc4)ccnc3O2)cc1 (stereo not drawn)	inactive
COc1ccc2c(c1)NC(=O)C2CC(=O)N1CCOc2c(cc(-c3cnc4ccccc4c3)cc2OC)C1 (stereo not drawn)	18.4 µM (active)
COc1ccc(CCNC(=O)CSc2nnc3ccc(-c4ccncc4)nn23)cc1	inactive
Cc1ccc(SC(=O)COc2ccc(C)c(C)c2)cc1	inactive
N#CC(=C1CCCC1)c1nc(-c2ccc(Cl)cc2)cs1	inactive
CCOC(=O)c1sc(NC(=O)C2CSC3(C)CCC(=O)N23)nc1C (stereo not drawn)	inactive
CN(C(=O)c1ccc(NC(=O)Cc2cccc(NC(=O)C3CCN(C(=O)c4ccccc4)CC3)c2)cc1)C1CC1	inactive
CC(C)N=C1CCCC1C(=S)SSC(=S)C1CCCC1=NC(C)C (stereo not drawn)	0.164 µM (active)
Cc1ccc2c(c1)N(CC(=O)NCCc1ccc(Cl)cc1)C(=O)c1cccnc1O2	1.16 µM (active)
Cc1ccc(C(=O)Oc2ccc(C(=S)N3CCOCC3)cc2)cc1	inactive
CCN1CCN(C(=O)c2cc3cc4ccc(OC)cc4nc3s2)CC1	inactive
CCCCN(CC)CCCNC(=O)CS(=O)(=O)Cc1nc(-c2cccc(OC)c2)oc1C	inactive
NC(=O)C[n+]1cccc(C(N)=O)c1	inactive
O=C1CCCC(O)=C1N=Nc1ccc2ncsc2c1	inactive

Compound	Potency
COc1cccc(NC(=O)CN2CCN(CC(=O)Nc3ccccc3Cl)CC2)c1	inactive
COc1cc(NS(=O)(=O)c2ccc(NC(=O)c3ccc(S(=O)(=O)N4CCCCC4)cc3)cc2)ncn1	inactive
CN(Cc1ccccc1F)C(=O)C(Cc1ccccc1)NC(=O)c1ccccc1 (stereo not drawn)	16.4 µM (active)
Cn1c(-c2ccc(C(F)(F)F)cc2)cc2onc(-c3ccccc3)c2c1=O	inactive
COCCCN(C(=S)Nc1c(C)cc(C)cc1C)C(C)c1ccncc1 (stereo not drawn)	inactive
Cc1cc(C)cc(OCC(=O)Nc2ccc(S(=O)(=O)Nc3ccccn3)cc2)c1	inactive
CCOC(=O)c1[nH]cnc1C(=O)NC1CCCCC1	inactive
O=C(c1ccc(Cl)cc1)n1nc(-c2cccnc2)nc1NCc1ccc(F)cc1	inactive
COc1ccc(-c2ccc(CCC(=O)O)n2-c2ccc(O)cc2)cc1	inactive
N#CCCN1CCN(S(=O)(=O)c2ccc(S(=O)(=O)NC3CC3)cc2)CC1	inactive
CC(=O)Nc1ccc(C(=O)CSc2nnc(Cc3ccccc3)o2)cc1	inactive
COc1cccc(-c2nc3cc(C)ccc3o2)c1	inactive
FC(F)(F)c1ccccc1-c1nc(-n2ccnc2)c2ccccc2n1	inactive
CCCCn1nc(C(=O)OCC(=O)Nc2sccc2C(N)=O)c2ccccc2c1=O	inactive
CCOc1ccccc1CNC(=O)c1cnc2c(-c3ccc(OCC)c(OCC)c3)c(C)nn2c1C	11.6 µM (active)
O=C(COc1cccc(F)c1)Oc1ccc(C(=O)c2ccccc2)cc1	inactive
O=C(C=CC(=O)Nc1ccc(F)cc1F)Nc1ccc(F)cc1F	inactive
COC(=O)CSc1ccc2nnc(CCNS(=O)(=O)c3ccc(C)cc3)n2n1	inactive
Cc1ccc(C)c(S(=O)(=O)N2CCCOC2CNC(=O)C(=O)NC2CCCCC2)c1 (stereo not drawn)	inactive
CCc1nnc(NC(=O)C2CCN(C(=O)c3ccccc3C)CC2)s1	inactive
Cc1ccc(CN2CCN(Cc3cccc(C)n3)CC2CCO)cc1 (stereo not drawn)	inactive
Nc1ncc(S(=O)(=O)Nc2ccc(OC(F)(F)F)cc2)cn1	inactive
CCC(C)(C(=O)NC1CCCC1)N(C(=O)CNC(C)=O)c1ccc(C)cc1 (stereo not drawn)	inactive
CCN(CC)S(=O)(=O)c1ccc(N2CCOCC2)c(NC(=O)C2COc3ccccc3O2)c1 (stereo not drawn)	16.4 µM (active)
CC(=O)N(CC(O)CO)c1c(I)c(C(=O)NCC(O)CO)c(I)c(C(=O)NCC(O)CO)c1I (stereo not drawn)	inactive

Compound	Potency
Cc1ccc(-n2c(SCC(=O)Nc3cccc(F)c3)nc3c(oc4ccccc43)c2=O)cc1C	inactive
CCC1C(=O)NCCN1C(=O)c1ccc2nc(Cc3ccc(OC)cc3)oc2c1 (stereo not drawn)	inactive
CCCc1c(C(=O)O)cnn1-c1ccc(Cl)cc1	inactive
OCC(CO)(CO)NCc1ccc(-c2ccccc2)cc1	inactive
Cc1nnc(NC2=NCCCCC2)o1	inactive
Cc1cccc(N2C(=O)c3cccnc3C2=O)c1	inactive
CNS(=O)(=O)c1ccc(NC(=O)C2CC(=O)N(c3ccc(Cl)cc3)C2)cc1 (stereo not drawn)	inactive
CCCCNc1c(-c2cccc(Sc3ccc(OC)cc3)c2)nc2ccccn12	20.6 µM (active)
Cc1onc(-c2ccc(Cl)cc2)c1-c1ccnn1S(=O)(=O)c1ccc(Cl)cc1	16.4 µM (active)
CCOc1ccc2nc(N3CCC(C(=O)Nc4cc(C)ccc4C)CC3)sc2c1	16.4 µM (active)
Cc1ccc(-n2ncc3c(N4CCC(C(N)=O)CC4)ncnc32)cc1	inactive
CCOC(=O)c1c(C)oc2cc(Br)c(OCC(N)=O)cc12	inactive
COc1ccc(O)c(C(=O)c2cnc3onc(C(C)C)c3c2)c1	inactive
Cc1ccc(O)c(CCc2ccccc2)n1	inactive
COc1cccc(-c2cc(NC(C)=O)c3ncc(-c4cccc(C(C)=O)c4)n3c2)c1	23.1 µM (active)
O=C(CSc1nnc(-c2ccc([N+](=O)[O-])cc2)o1)Nc1ccccn1	inactive
CC1(C)CC(=O)C=C(c2ccccc2CO)C1=O	inactive
CC(=O)N1CCN(C(=O)C2(NC(=O)Nc3ccc(C)cc3)CCCCC2)CC1	inactive
COc1ccc(CCNC(=O)Cc2ccc(C)cc2)cc1OC	inactive
CO[C@H]1O[C@@H]2O[C@@]3(C)CC[C@@H]4[C@@H](C)CC[C@@H]([C@H]1C)[C@@]24OO3	0.891 µM (active)
COc1ccc(CNC(=O)C(C)NCc2ccccc2Cl)cc1 (stereo not drawn)	inactive
O=C(CCc1nc(CN2CCN(S(=O)(=O)c3ccc(Cl)cc3)CC2)no1)N1CCCCC1	inactive
Cc1ccc(S(=O)(=O)N2CC(=O)Nc3ccccc32)cc1C	inactive
